Hits are enriched below; roughly 7.5% of the tested compounds scored in any of these assays.
NPC1 prom act – activates the NPC1 promoter; Huh7 NPC1 promoter luciferase reporter, 24 h; Potency, µM (series often up to 9.22 µM), most hits filed as activators; hit rate 2.4% among 320,000; AID 485313; further: nearly all actives have a fitted effect of over 60% in size
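Huh7 cells stably carrying NPC1 promoter–luciferase, plated in Opti-MEM with 10% FBS for 2 h, were exposed to compound in DMSO for 24 h at 37 °C; luciferase reagent was added for 10 min and luminescence read.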
Rab9 prom act – activates the Rab9 promoter. Huh7 Rab9 promoter-luciferase reporter, luminescence, 24 h. Potency, µM (highest dose often 9.22 µM), most hits filed as activators. hit rate 2.8% among 320,000. AID 485297; further: nearly all actives have a fitted effect of over 60% in size
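Luminescence read-out: Huh7 cells stably expressing Rab9-luciferase, treated 24 h with compound at 37 °C, then lysed with luciferase reagent for 10 min at ambient before reading.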
SMN2 splice enh – enhancers of SMN2 splice variant expression; hit rate 2.8% among 210,000; Potency, µM (highest dose often 46.1 µM), most hits filed as activators; HEK293 SMN2-luciferase splicing reporter, luminescence, 30-36 h; further: nearly all actives have a fitted effect of over 55% in size
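qHTS luciferase splicing reporter: luminescence rises when SMN2 exon 7 is included in transfected HEK293 cells. Compound exposure lasted 30-36 h at 37C, with 4.5 mM final sodium butyrate as control, followed by a ONE-Glo read.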
FLuc modulator – counter-screen for miR-21 project: firefly luciferase inhibitors or activators; purified FLuc, Km substrates, luminescence inhibition; AID 588342; P08659; Potency, µM (titrated, usually from 57.5 µM), usual class: inhibitors; hit rate 6.9% among 360,000; further: nearly all actives have a fitted effect of over 55% in size
Target sequence (P08659 whole entry, looked up): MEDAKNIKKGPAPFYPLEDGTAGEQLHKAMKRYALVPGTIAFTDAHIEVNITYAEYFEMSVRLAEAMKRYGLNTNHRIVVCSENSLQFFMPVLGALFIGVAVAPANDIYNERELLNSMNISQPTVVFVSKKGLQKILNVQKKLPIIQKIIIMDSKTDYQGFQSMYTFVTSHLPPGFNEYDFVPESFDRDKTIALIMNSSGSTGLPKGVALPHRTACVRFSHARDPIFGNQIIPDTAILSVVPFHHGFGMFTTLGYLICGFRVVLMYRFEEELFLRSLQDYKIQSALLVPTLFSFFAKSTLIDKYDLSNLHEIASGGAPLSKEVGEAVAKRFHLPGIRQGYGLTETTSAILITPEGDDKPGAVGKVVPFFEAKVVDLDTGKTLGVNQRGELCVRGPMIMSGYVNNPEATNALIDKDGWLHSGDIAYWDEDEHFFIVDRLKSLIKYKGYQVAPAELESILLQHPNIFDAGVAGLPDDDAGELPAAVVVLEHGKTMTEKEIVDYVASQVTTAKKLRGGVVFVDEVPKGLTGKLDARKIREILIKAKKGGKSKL
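Biochemical qHTS of compounds, final roughly 60 µM downward over six points, against 10 nM purified firefly luciferase using Km concentrations of substrates (10 uM D-luciferin, 10 uM ATP) in Tris acetate pH 7.5 buffer; luminescence output.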
ELG1 genotox – inducers of genotoxicity in HEK293T ELG1-luciferase cells. HEK293T ELG1-luciferase reporter, luminescence, 16 h. AID 504466. hit rate 1.3% among 330,000. Potency, µM (highest dose often 46 µM), most hits filed as activators; further: nearly all actives have a fitted effect of over 60% in size
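HEK293T cells expressing luciferase-tagged ELG1 were exposed to compound or DMSO vehicle for 16 hr at 37 °C and 5% CO2. Luciferase activity was then measured with ONE-Glo after 30 min at room temperature.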
Hits are given with their value; 0 = inactive; ? = inconclusive; - = not tested or not shown; [ ] = remark or other dose. The call rests on the fitted dose curve; in most records, active means well fitted curve in the direction sought with a large enough effect; inconclusive means small, poorly fitted or top-dose-only effect, or another doubt; inactive means no such curve, though single readings can be large; an effect the other way counts as inactive or inconclusive.

SMILES	NPC1 prom act	Rab9 prom act	SMN2 splice enh	FLuc modulator	ELG1 genotox
O=C(COc1ccc(Cl)cc1Cl)Nc1ccccn1	?	0.1µM	0	0.076µM	0
NS(=O)(=O)c1ccc(-c2ccc(/C=N/Nc3ccc(C(=O)O)cc3)o2)cc1	0	0	-	7.6µM	0
FC(F)(F)c1cc(-c2ccccc2)nc(N2CCCCCC2)n1	0	0	0	0[2.3 µM]	0
O=C(O)c1ccc(-n2ncc3c2/C(=C/c2cccc([N+](=O)[O-])c2)CC3)cc1	1.6µM	2.8µM	-	11µM	0
COC(=O)c1ccc(OCc2cc(=O)n3ccsc3n2)cc1	?	?	14.1µM	?	0
CCCC(=O)Nc1ccc(Br)cn1	0	0	0	0	0
Cc1cc(C(=O)COC(=O)c2ccccc2O)c(C)n1CC1CCCO1 (configuration not stated)	0	0	-	0.0849µM	0
CC(=O)Nc1ccc(S(=O)(=O)Nc2nc3ccc(C)cc3s2)cc1	0	0	0	0	0
O=C(c1ccc(Cl)c(S(=O)(=O)N2CCOCC2)c1)N1CCN(c2ccccc2)CC1	0	0	-	0	0
CCCCN1C(=O)CN(C2CCCCCC2)C(=O)C1c1ccc(OCC)c(OC)c1 (configuration not stated)	-	-	-	0	-
Cc1cccc(C(=O)N[C@H](C(=O)NCCc2ccc(Cl)cc2)C(C)C)c1	0	0	-	0	0
COc1cc2c(cc1OC)C(C)N(C(=O)c1cc(C)on1)CC2 (configuration not stated)	0	0	-	0	?
COc1ccc(-c2nc3ccccc3[nH]2)cc1	0.501µM	0.631µM	2.51µM	0.675µM	0.517µM
Cc1ccc(SCC(=O)Nc2nccs2)cc1	?	?	0	?	?
Cc1cc(NC(=O)COC(=O)c2cccc(OCc3ccccc3)c2)no1	0	0	0	0	0
CC(C)Oc1ccc(/C(O)=C2/C(=O)C(=O)N(CCN(C)C)C2c2ccco2)cc1 (configuration not stated)	0	?	0	21µM	?
CC(=O)Nc1cccc(NC(=O)Nc2ccc(C)c(Cl)c2)c1	0	0	?	2.1µM	0
CCNC(=O)CSc1nnc(CN2CCCCCC2=O)n1-c1ccccn1	0	0	0	0	0
COc1ccc(-c2c(C)c3ccc(O)cc3oc2=O)cc1	?	0	-	15µM	0[9.26 µM]
CC(C)(CC(=O)O)CC(=O)N1CCN(c2nc3ccc(Cl)cc3s2)CC1	0	0	-	0	0
O=c1oc(-c2cccnc2)nc2ccccc12	0	0	0	0	0
Cc1ccc(NC(=S)Nc2cc(C)on2)cc1	1.4µM	2.8µM	-	27µM	?
CC(C)c1ccc2oc3nc(N)c(C(=O)O)cc3c(=O)c2c1	0.32µM	0.5µM	-	0.43µM	-
O=C(Nc1cccc(C(=O)N2CCCC2)c1)c1ccccc1Cl	0	0	0	0	0
COc1ccc(N(CC(=O)NC2CC3CCC2C3)S(=O)(=O)c2ccc(C)c([N+](=O)[O-])c2)cc1 (configuration not stated)	0	0	-	0	0
SMILES	NPC1 prom act	Rab9 prom act	SMN2 splice enh	FLuc modulator	ELG1 genotox
Cc1ccc(N2CCN(C(=O)NCc3noc4ccccc34)CC2C)cc1 (configuration not stated)	-	-	-	0	-
Cc1c2cnn(CC(=O)NC3CCCC3)c(=O)c2c(C)n1Cc1ccccc1	?	?	-	23.9µM	?
CC(C)NCc1cc(Br)ccc1OCc1ccccc1	0	?	0	0	0
Cc1noc(C)c1S(=O)(=O)N(C)C[C@H]1Oc2ccc(NC(=O)CCC(F)(F)F)cc2C(=O)N([C@H](C)CO)C[C@@H]1C	-	-	-	-	0
COC(CNC(=O)C(=O)Nc1cc2c3c(c1)CCN3C(=O)CC2)OC	0	0	-	0	0
CSc1nsc(/C=C/Nc2ccc(C)c(C)c2)c1C#N	0	0	0	?	0
CCN1C(=S)SC(=O)C1=C1C=C(C)N(CCO)C(C)=C1	1.3µM	1.4µM	0	7.6µM	5.2µM
O=C(Nc1nc(-c2ccccc2)cs1)c1ccc2c(=O)n3c(nc2c1)CCCCC3	0	0	-	12µM	0
CC(C)c1ccc2oc(-c3cc(NC(=O)c4cccnc4)ccc3Cl)nc2c1	-	-	0	10.7µM	-
O=C(O)CCC(CNS(=O)(=O)c1ccccc1)C(F)(F)F (configuration not stated)	0	0	0	0	0
CCc1nnc(NC(=O)C2Cc3ccccc3CN2S(=O)(=O)CC)s1 (configuration not stated)	0	0	0	0	0
COCCNC(=O)c1cc2ncc(Br)cn2n1	0	0	0	0	0
CC(=O)NS(=O)(=O)c1ccc(NC(=O)c2cc(-c3ccc(C)c(C)c3)nc3ccccc23)cc1	0	0	0	1.35µM	0
O=C(C1CCCN(S(=O)(=O)c2cccc3cccnc23)C1)N1CCN(c2ccc(F)cc2)CC1 (configuration not stated)	0	0	0	0	0
COc1ccc2nc(SCC(=O)NC(C)(C)C)[nH]c2c1	0	0	0	0	0
COc1ccc(-c2csc(NC(=O)CSc3nc(SC)ns3)n2)cc1	?	0	22µM	?	?
Cc1cc(C)nc(NC(=O)c2cc(-c3ccc(C)s3)nc3ccccc23)c1	0	0	0	?	0
Cc1ccc(C(=O)N/N=C\c2ccccc2[N+](=O)[O-])cn1	3.5µM	2.8µM	13µM	12µM	0
COc1ccc(-c2csc(Nc3ncccc3C)n2)cc1OC	?	?	?	0[2.3 µM]	0
Clc1cccc(CSc2nc3ccncc3[nH]2)c1	0	?	0	?	?
Cc1cc(OCC(=O)NC2CCN(Cc3ccccc3)CC2)c2c(C)cc(=O)oc2c1	0	0	-	0	0
O=C(NC(=S)Nc1ccc(N2CCOCC2)cc1)c1ccc2c(c1)OCCO2	0	0	0	?	0
COc1cc(C(=O)NNC(=O)c2ccc3c(c2)OCCO3)cc(OC)c1OC	-	-	-	-	0
Cc1occc1C(=O)N/N=C/c1ccc(OCc2ccccc2)cc1	?	2.8µM	-	?	?
COc1ccccc1C(=O)Nc1ccc(OCC(=O)N2CC(C)CC(C)C2)cc1 (configuration not stated)	0	0	-	11µM	0
SMILES	NPC1 prom act	Rab9 prom act	SMN2 splice enh	FLuc modulator	ELG1 genotox
COc1cc(-c2nc3cnccn3c2Nc2ccccc2)ccc1O	0	0	14µM	0	0
CN1CCN(S(=O)(=O)c2ccc(C#N)cc2)C(c2ccccc2)C1 (configuration not stated)	0	0	-	0	0
O=C(Nc1sc2c(c1C(=O)O)CCCCC2)c1cccs1	?	4.5µM	?	2.7µM	0
O=C(COc1ccccc1)Nc1ccc(Cl)cn1	0	?	-	19µM	?
CCOC(=O)Cc1csc(NC(=O)c2ccc3ncsc3c2)n1	0	0	-	15.1µM	0
COc1ccc2sc(NCc3ccccc3)nc2c1	2.2µM	3.5µM	-	6µM	?
O=C(NC1CC1)c1ccc(F)cc1Cl	0	0	0	0	0

Screening data deposited in PubChem BioAssay by National Center for Advancing Translational Sciences (NCATS).
